Structures are written as SMILES. Records with an inconclusive call do not appear. The source made the active and inactive calls. Calls come from the whole dose curve; as a rule, active = well fitted inhibition curve with a large enough effect in the repeat runs; inconclusive = weak or mixed curves; inactive = no such curve, though single readings can be large or run the other way.
% is set by controls: 0 for no effect and ±100 for the full control effect; potency is the fitted concentration of half-maximal effect.

Chain of Cytochrome P450 3A4 (Homo sapiens) (P08684 whole entry, looked up): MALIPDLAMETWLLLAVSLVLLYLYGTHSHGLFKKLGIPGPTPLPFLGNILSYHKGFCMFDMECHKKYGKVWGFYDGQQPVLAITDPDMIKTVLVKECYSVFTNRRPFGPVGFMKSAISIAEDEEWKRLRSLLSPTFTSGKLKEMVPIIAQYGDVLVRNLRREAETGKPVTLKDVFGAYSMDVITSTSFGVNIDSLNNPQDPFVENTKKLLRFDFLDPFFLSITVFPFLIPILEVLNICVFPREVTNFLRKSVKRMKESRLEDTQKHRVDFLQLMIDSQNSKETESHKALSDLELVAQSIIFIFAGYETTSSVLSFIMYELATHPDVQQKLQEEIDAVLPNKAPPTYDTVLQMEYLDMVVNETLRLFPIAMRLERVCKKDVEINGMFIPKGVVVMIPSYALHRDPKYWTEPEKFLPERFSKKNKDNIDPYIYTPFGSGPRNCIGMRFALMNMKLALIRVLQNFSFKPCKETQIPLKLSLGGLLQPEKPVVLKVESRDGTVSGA

The target of this test is Cytochrome P450 3A4 (Homo sapiens) (UniProt P08684). In words: Cytochrome P450 Family 3 Subfamily A Member 4 (CYP3A4) small molecule antagonists: luciferase reporter qHTS assay (AID 1671201). Note: nearly all actives have a fitted effect of over 50% in size. To be noted: P450-Glo CYP3A4 enzyme, luciferin luminescence, 1 h; series mostly up to 115 µM; activity change, negative = inhibition: at the top concentration. An excerpt:
National Center for Advancing Translational Sciences [NCATS]
U.S. Environmental Protection Agency [EPA]
National Institutes of Environmental Health Sciences [NIEHS]
National Toxicology Program [NTP]
U.S. Food and Drug Administration [FDA]
Cytochrome P450 (CYP) enzymes are membrane-bound hemeproteins that play a key role in metabolism of drugs and xenobiotics. Evaluation of the effect of chemicals on CYP isozymes is useful to minimize the adverse drug reactions and toxicities in drug development process. Tox21 chemicals were tested for their effect on CYP enzyme activities by using P450-Glo (TM) screening systems (Promega Corporation, Madison, WI). These systems provide a luminescent method containing proluciferin substrates and are converted to luciferin products by CYP isozymes. The luciferin products formed are detected with a luciferin detection reagent, and the amount of light produced is proportional to CYP activity. P450-Glo (TM) CYP3A4 screening system (Catalog. No. V9910) was used to detect the compounds that interfere in CYP3A4 activity. The positive control compound used for CYP3A4 assay is ketoconazole (Sigma-Aldrich, St. Louis, MO).
Tox21 Assay Protocol Summary:
Two ul of enzyme-substrate mix was dispensed into medium binding white/solid 1536-well plates (Greiner Bio-One North America Inc., Monroe, NC) using a BioRaptr Flying Reagent Dispenser (FRD, Beckman Coulter, Brea, CA). Compounds dissolved in DMSO and positive control (ketoconazole) were transferred to the assay plates at 23 nl using a Pintool station (Wako, San Diego, CA). The assay plates were incubated at room temperature for 10 min. Then 2 ul of NADPH regeneration solution was added to each well of the assay plates using an FRD and incubated at room temperature for 1 h. The reaction was stopped by adding 4 ul of detection reagent using an FRD and after 20 min incubation at room temperature the luminescence signal was measured using a ViewLux plate reader (Perkin Elmer, Shelton, CT). Data were expressed as relative luminescence units.
Background: In a reporter assay the amount or activity of a reporter protein is the signal.
Consider `CC(C)(O)CCc1ccccc1`, for which the “activity change, negative = inhibition” value was 3.12% (inactive). For `CNc1c2c(nn1C)CCCC2`, the “activity change, negative = inhibition” value is -0.879% [at 52.9 µM] (inactive).

`Cc1c[nH]c2ccccc12`: the “activity change, negative = inhibition” value was -6.78% [at 52.9 µM] (inactive).

In the case of `CCCC(=O)OC(=O)CCC`, the “activity change, negative = inhibition” value was 5.44% (inactive). As to `CC[C@H]1OC(=O)[C@H](C)[C@@H](O[C@H]2C[C@@](C)(OC)[C@@H](O)[C@H](C)O2)[C@H](C)[C@@H](O[C@@H]2O[C@H](C)C[C@H](N(C)C)[C@H]2O)[C@](C)(O)C[C@@H](C)/C(=N\OCOCCOC)[C@H](C)[C@@H](O)[C@]1(C)O`, the Potency was 3.33 µM (active). With `CC1=CC[C@@H]2C[C@H]1C2(C)C`, the Potency was 3.98 µM (active). With `Cc1cc([N+](=O)[O-])ccc1N`, the “activity change, negative = inhibition” value is -10.8% (inactive). The same measure, in the same setting: the value for `COc1cc(NS(=O)(=O)c2ccc(N)cc2)nc(C)n1` was 5.82% [at 52.9 µM] (inactive). As to `CCC(CO)(CO)CO`, the “activity change, negative = inhibition” value is 10.2% (inactive). On the same count and under the same terms, the figure for `COc1ccc(C(=O)NCc2ccc(OCCN(C)C)cc2)cc1OC` is 0.697% [at 52.9 µM] (inactive); for `O=P(O)(O)Oc1ccccc1` it is 10.1% (inactive). The same measure, in the same setting: the figure for `Cc1ccc(Nc2c(F)cccc2Cl)c(CC(=O)O)c1` is 56.2% [at 52.9 µM] (inactive); for `CCN(CC)CC(=O)Nc1c(C)cccc1C(=O)OC` it is 2.49% [at 52.9 µM] (inactive).

Take `COC1CCC=CO1` (stereo not given): the “activity change, negative = inhibition” value is 4.02% (inactive). For `CCN(CC)CCOC(=O)C(c1ccccc1)c1ccccc1`, the “activity change, negative = inhibition” value is -24.3% [at 52.9 µM] (inactive). As to `CCCCCCCCCCCCCCCCCC(=O)OCC(CC)CCCC` (stereo not given), the “activity change, negative = inhibition” value is 4.11% (inactive). For the compound `CCCCCCCC(=O)Oc1c(Br)cc(C#N)cc1Br`, the “activity change, negative = inhibition” value was 68.1% (inactive). `COc1ccc(C)cc1`: the “activity change, negative = inhibition” value was -4.02% (inactive).

As to `O=C(O)c1cc(Cl)cc(Cl)c1O`, the “activity change, negative = inhibition” value is 60% (inactive). Consider `CC(C)Cc1ccc(CC(=O)O)cc1`, for which the “activity change, negative = inhibition” value is 0.631% [at 52.9 µM] (inactive). As to `CC(C)N(C)C`, the “activity change, negative = inhibition” value is 0.649% (inactive). In the case of `CNS(=O)(=O)c1cc(C(=O)N2CCC(CCN3C4CCC3CC(n3c(C)nc5ccccc53)C4)(c3cccc(F)c3)CC2)c(Cl)cc1F` (stereo not given), the “activity change, negative = inhibition” value is 4.26% (inactive). As to `CCCCCCC(O)CCCCCCCCCCC(=O)OC` (stereo not given), the “activity change, negative = inhibition” value was 52.5% (inactive). In the case of `Nc1ccn([C@H]2CS[C@@H](CO)O2)c(=O)n1`, the “activity change, negative = inhibition” value is 3.8% (inactive). Still for that read-out and setting: the value for `O=C(O)/C=C/c1ccc(O)c(O)c1` was 3.55% (inactive); that for `NC(=O)CCCCC(N)=O` was 10.1% (inactive).

Take `CC(C)COC(=O)c1ccc(O)cc1`: the “activity change, negative = inhibition” value is 5.54% (inactive). Take `CCC1CCC(CCC(=O)O)C1` (stereo not given): the “activity change, negative = inhibition” value is 36.6% (inactive). Consider `CC[C@@H](CO)NCCN[C@@H](CC)CO`, for which the “activity change, negative = inhibition” value was 2.78% [at 52.9 µM] (inactive). With `CC(C)c1ccc(C#N)cc1`, the “activity change, negative = inhibition” value is 6.99% (inactive).

With `CCOc1ncc(F)c(=O)[nH]1`, the “activity change, negative = inhibition” value was 10% [at 52.9 µM] (inactive).

Turning to `O=C(O)CNC(=O)c1ccccc1I`, the “activity change, negative = inhibition” value is 11.6% [at 52.9 µM] (inactive). As for `O=C(NC(Cc1cc(=O)[nH]c2ccccc12)C(=O)O)c1ccc(Cl)cc1` (stereo not given), the “activity change, negative = inhibition” value was -6.56% [at 52.9 µM] (inactive). On to `CC(C)OC(=O)c1ccccc1C(=O)OC(C)C`, for which the “activity change, negative = inhibition” value was 182% (inactive).

For the compound `C/C(C=O)=C\c1ccccc1`, the “activity change, negative = inhibition” value is 23.5% (inactive). `NC(=O)c1ccccc1[N+](=O)[O-]`: the “activity change, negative = inhibition” value is 1.71% (inactive). In the case of `Nc1ccc(F)cc1`, the “activity change, negative = inhibition” value was -3.47% (inactive). As to `COC(=O)c1sccc1S(N)(=O)=O`, the “activity change, negative = inhibition” value was 7.03% (inactive). In the case of `CCC(Cl)CC(Cl)C(Cl)C(Cl)C(Cl)C(C)Cl` (stereo not given), the activity change, negative = inhibition was 36.6% [at 23.6 µM] (inactive). Regarding `O=C(/C=C/c1ccc([N+](=O)[O-])cc1)c1ccccc1`, the “activity change, negative = inhibition” value is -13.5% (inactive).

These data come from PubChem BioAssay (Tox21).
